Assay results from the supplement of paper PMC12819154, “High-throughput peptide-centric local stability assay extends protein–ligand identification to membrane proteins, tissues and bacteria” (Nature Structural & Molecular Biology, 2025).
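Note: lysate desalted by size exclusion to strip endogenous ATP, peptide intensities built from DIA-NN precursor signals, and peptides missing any value discarded before comparison.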

UniProt P52129, sequence (P52129 whole entry): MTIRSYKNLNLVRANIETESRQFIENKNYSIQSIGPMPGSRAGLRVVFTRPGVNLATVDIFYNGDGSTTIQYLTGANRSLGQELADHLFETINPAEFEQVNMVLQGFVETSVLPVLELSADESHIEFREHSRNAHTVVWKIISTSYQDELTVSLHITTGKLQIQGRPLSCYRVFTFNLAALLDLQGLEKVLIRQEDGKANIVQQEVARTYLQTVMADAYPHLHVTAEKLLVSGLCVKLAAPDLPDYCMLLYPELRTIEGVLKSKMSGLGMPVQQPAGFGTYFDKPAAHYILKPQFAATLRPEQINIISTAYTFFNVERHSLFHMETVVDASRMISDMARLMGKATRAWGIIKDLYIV
UniProt P77795, sequence (P77795 whole entry): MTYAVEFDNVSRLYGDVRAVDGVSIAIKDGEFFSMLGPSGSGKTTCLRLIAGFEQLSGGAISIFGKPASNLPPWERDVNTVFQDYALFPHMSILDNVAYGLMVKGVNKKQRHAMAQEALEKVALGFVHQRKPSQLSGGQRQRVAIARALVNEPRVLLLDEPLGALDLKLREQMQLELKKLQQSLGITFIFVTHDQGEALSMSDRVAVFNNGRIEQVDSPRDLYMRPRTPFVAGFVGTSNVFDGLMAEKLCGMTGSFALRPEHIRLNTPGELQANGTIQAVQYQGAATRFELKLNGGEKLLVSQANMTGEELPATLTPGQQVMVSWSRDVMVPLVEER
UniProt P77272, sequence (P77272 whole entry): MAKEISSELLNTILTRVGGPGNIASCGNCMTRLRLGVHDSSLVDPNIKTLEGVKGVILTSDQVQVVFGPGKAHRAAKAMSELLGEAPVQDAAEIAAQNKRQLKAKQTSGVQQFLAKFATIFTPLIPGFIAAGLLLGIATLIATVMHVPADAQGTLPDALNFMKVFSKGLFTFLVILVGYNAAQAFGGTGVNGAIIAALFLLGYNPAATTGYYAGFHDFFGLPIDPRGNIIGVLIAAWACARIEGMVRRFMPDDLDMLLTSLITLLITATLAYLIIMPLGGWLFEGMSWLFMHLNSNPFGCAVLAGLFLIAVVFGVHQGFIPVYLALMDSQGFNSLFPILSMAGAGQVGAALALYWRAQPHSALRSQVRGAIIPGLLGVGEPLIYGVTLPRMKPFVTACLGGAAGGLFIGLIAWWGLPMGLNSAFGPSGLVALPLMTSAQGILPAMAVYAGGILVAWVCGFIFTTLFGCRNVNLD
UniProt P03007, sequence (P03007 whole entry): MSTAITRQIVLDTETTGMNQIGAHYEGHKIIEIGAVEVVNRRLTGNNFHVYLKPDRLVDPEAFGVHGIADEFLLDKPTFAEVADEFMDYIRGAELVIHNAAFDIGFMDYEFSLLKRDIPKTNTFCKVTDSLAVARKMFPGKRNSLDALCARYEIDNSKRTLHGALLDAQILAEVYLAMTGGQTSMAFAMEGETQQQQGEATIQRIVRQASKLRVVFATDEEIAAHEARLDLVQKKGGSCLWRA
UniProt P08200, sequence (P08200 whole entry): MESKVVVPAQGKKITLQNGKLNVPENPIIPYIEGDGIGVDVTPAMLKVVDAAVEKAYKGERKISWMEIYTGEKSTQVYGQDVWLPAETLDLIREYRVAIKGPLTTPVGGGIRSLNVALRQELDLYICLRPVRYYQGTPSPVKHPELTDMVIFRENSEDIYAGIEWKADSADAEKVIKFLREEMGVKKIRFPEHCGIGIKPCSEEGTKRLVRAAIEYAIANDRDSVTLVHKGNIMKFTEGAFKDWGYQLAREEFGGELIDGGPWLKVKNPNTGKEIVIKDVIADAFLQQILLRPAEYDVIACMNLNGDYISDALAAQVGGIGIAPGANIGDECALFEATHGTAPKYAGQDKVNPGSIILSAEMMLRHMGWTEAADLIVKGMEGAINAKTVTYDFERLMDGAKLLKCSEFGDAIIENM
UniProt Q47147, sequence (Q47147 whole entry): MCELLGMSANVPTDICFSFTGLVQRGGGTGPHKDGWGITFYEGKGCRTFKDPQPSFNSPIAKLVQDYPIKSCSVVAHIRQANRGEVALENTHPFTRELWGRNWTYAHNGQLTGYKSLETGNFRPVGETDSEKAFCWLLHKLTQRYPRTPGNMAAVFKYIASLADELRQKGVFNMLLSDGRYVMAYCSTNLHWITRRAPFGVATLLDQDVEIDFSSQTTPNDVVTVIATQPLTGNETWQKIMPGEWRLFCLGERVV
UniProt P76562, sequence (P76562 whole entry): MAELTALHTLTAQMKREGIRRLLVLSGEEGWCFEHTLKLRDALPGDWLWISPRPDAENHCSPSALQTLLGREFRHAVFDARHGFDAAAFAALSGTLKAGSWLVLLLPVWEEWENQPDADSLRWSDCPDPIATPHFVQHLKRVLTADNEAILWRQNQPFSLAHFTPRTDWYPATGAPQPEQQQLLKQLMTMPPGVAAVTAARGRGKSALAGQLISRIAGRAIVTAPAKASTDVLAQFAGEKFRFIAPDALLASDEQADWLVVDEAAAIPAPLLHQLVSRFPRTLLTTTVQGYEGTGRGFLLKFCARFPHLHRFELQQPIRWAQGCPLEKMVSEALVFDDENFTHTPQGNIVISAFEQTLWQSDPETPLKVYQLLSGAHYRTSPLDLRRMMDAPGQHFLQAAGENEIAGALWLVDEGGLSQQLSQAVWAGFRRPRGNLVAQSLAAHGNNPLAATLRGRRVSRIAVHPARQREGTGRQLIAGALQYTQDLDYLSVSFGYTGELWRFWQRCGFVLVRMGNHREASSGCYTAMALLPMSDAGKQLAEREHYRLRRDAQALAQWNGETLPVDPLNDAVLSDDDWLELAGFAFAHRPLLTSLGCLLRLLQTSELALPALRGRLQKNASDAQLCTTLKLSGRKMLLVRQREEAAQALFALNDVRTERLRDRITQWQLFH
UniProt P69829, sequence (P69829 whole entry): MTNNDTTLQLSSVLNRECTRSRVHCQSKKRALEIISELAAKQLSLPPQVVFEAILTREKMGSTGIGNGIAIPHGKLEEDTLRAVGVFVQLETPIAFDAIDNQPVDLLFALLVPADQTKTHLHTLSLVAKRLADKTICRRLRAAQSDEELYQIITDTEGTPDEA
UniProt P56258, sequence (P56258 whole entry): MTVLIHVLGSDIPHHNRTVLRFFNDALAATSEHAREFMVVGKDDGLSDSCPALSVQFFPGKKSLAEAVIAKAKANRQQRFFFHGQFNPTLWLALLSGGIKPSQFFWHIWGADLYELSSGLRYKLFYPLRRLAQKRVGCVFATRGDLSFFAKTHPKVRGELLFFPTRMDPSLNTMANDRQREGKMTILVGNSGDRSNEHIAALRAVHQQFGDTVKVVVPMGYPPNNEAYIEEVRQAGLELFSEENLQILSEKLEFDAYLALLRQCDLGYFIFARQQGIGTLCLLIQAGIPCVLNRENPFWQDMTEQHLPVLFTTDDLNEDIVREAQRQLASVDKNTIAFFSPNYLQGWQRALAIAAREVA
UniProt P0AAG8, sequence (P0AAG8 whole entry): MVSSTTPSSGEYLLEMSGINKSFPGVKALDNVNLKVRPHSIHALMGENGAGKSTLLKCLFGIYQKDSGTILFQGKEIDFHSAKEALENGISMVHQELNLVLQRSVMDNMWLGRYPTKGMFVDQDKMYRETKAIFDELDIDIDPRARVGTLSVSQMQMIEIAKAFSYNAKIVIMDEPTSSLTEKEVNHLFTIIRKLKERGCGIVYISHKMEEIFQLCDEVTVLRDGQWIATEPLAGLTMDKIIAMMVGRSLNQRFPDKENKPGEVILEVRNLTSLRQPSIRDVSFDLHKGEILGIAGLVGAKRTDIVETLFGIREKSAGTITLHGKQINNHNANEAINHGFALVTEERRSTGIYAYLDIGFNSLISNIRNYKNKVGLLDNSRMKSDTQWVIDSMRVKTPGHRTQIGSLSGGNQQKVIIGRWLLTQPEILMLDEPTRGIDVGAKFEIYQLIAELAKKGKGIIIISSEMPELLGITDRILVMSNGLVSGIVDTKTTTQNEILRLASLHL
UniProt P11868, sequence (P11868 whole entry): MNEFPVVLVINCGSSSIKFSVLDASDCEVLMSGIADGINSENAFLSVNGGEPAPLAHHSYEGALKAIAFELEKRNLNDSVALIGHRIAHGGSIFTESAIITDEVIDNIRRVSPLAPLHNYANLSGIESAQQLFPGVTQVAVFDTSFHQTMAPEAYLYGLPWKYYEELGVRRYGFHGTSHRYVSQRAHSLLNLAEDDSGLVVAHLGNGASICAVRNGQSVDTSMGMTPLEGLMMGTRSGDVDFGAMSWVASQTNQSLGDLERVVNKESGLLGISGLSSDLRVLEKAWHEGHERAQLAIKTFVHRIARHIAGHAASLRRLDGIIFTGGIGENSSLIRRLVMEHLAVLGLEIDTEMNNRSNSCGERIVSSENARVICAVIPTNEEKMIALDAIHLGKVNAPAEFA
UniProt P45541, sequence (P45541 whole entry): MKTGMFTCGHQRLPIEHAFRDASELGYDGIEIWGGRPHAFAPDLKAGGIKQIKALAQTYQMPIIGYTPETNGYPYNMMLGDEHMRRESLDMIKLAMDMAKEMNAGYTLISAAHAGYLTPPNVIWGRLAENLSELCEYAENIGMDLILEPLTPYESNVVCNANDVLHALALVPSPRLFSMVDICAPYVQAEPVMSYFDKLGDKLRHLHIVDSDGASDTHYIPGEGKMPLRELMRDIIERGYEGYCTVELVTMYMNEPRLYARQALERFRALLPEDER
UniProt P64624, sequence (P64624 whole entry): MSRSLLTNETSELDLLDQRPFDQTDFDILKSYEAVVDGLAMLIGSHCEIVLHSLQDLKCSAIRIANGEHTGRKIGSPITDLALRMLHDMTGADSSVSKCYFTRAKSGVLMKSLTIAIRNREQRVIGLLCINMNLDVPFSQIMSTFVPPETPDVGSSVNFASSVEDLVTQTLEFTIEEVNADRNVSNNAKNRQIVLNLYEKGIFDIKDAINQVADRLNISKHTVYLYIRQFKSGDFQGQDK

Each target was assayed with Nc1ncnc2c1ncn2[C@@H]1O[C@H](COP(=O)(O)OP(=O)(O)OP(=O)(O)O)[C@@H](O)[C@H]1O [adenosine 5'-triphosphate] (assay: log2 fold change of tryptic peptide abundance, ligand vs vehicle (limited proteolysis) (log2 ratio); higher = more trypsin-susceptible (destabilized)). Conditions: ligand concentration: 5 mM; sample: E. coli desalted lysate; replicate design: treated before aliquoting.
Procedure: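 HT-PELSA: desalted E. coli K-12 BW25113 lysate (with 12 mM MgCl2) incubated with 5 mM ATP (pH 7) or water for 30 min at 25 C, then a 4 min trypsin pulse at 22 C. Peptides were quantified by DIA-MS (4 replicates). Value is the peptide log2 fold change (treated/control); negative = stabilized. Scale: negative = ligand-stabilized region.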
With “UniProt P08660 (peptide sequence: RNQTLLTLHSLNMLHSR, peptide start residue: 306)” the log2 fold change was -0.461. “UniProt P08956 (peptide sequence: ITGDADKDAR, peptide start residue: 763)” gave a log2 fold change of -3.68. “UniProt P11868 (peptide sequence: AWHEGHER, peptide start residue: 285)” was tested, and the log2 fold change was -1.02. Target “UniProt P75974 (peptide sequence: LIEDGTQR, peptide start residue: 178)” has a log2 fold change of 0.336. “UniProt P08142 (peptide sequence: KRFTGAEFIVHFLEQQGIK, peptide start residue: 11)” was tested, and the log2 fold change was 1.49. Work on “UniProt P24240 (peptide sequence: YGFVFVDRDDAGNGTLTR, peptide start residue: 436)” yielded a log2 fold change of -0.866. In the case of “UniProt P07001 (peptide sequence: FFTGQITAAGK, peptide start residue: 152)”, the log2 fold change is reported as -0.651. With “UniProt P45541 (peptide sequence: TGMFTCGHQR, peptide start residue: 3)” the log2 fold change was -1.14. Target “UniProt P03007 (peptide sequence: VTDSLAVAR, peptide start residue: 127)” has a log2 fold change of 0.313. “UniProt P09169 (peptide sequence: MPYIGLTGSYR, peptide start residue: 198)” was tested, and the log2 fold change was 1.26. Target “UniProt P64624 (peptide sequence: QIVLNLYEK, peptide start residue: 192)” has a log2 fold change of 0.361. In the case of “UniProt Q47147 (peptide sequence: QANRGEVALENTHPFTR, peptide start residue: 80)”, the log2 fold change is reported as 0.755. “UniProt P36771 (peptide sequence: AGLGVTARPVEMMSPDLR, peptide start residue: 231)” was tested, and the log2 fold change was 0.543. “UniProt P00490 (peptide sequence: QCNPALAALLDK, peptide start residue: 460)” was tested, and the log2 fold change was 1.07. “UniProt P56258 (peptide sequence: VGCVFATR, peptide start residue: 136)” was tested, and the log2 fold change was -0.934. “UniProt P45395 (peptide sequence: LHVPLICITGRPESSMAR, peptide start residue: 122)” was tested, and the log2 fold change was 1.09. With “UniProt P06720 (peptide sequence: CVEQLANWHKELEEYKK, peptide start residue: 299)” the log2 fold change was -1.1. Work on “UniProt P76562 (peptide sequence: EHYRLRR, peptide start residue: 544)” yielded a log2 fold change of 0.855. Work on “UniProt P77611 (peptide sequence: LFSAFRK, peptide start residue: 4)” yielded a log2 fold change of 0.344. In the case of “UniProt P77272 (peptide sequence: LRLGVHDSSLVDPNIK, peptide start residue: 33)”, the log2 fold change is reported as 0.714. For “UniProt P64610 (peptide sequence: IVTMSLKPQNILCHR, peptide start residue: 126)”, the log2 fold change was -0.974. “UniProt P77374 (peptide sequence: INHPDRLNYPMKR, peptide start residue: 106)” gave a log2 fold change of -0.781. With “UniProt P39383 (peptide sequence: MLESHLR, peptide start residue: 221)” the log2 fold change was -0.592. For “UniProt P52129 (peptide sequence: LQIQGRPLSCYR, peptide start residue: 161)”, the log2 fold change was 0.646. Work on “UniProt P09323 (peptide sequence: AIDACITR, peptide start residue: 408)” yielded a log2 fold change of 0.593. For “UniProt P77766 (peptide sequence: LAQGGAVTR, peptide start residue: 133)”, the log2 fold change was -0.418. “UniProt P77795 (peptide sequence: IEQVDSPR, peptide start residue: 213)” was tested, and the log2 fold change was -0.95. “UniProt P33650 (peptide sequence: AYAGEASQHLDAALAR, peptide start residue: 217)” was tested, and the log2 fold change was 0.832. For “UniProt P0AAG8 (peptide sequence: TQIGSLSGGNQQK, peptide start residue: 402)”, the log2 fold change was 0.32. Target “UniProt P76134 (peptide sequence: TMNSVQLTAQK, peptide start residue: 298)” has a log2 fold change of -0.467. With “UniProt P27241 (peptide sequence: YTIVNVDVYEHASKEDK, peptide start residue: 90)” the log2 fold change was -0.487. Target “UniProt P37626 (peptide sequence: TVETSDER, peptide start residue: 297)” has a log2 fold change of 0.336. “UniProt P24192 (peptide sequence: PAPQQVCDDPR, peptide start residue: 310)” was tested, and the log2 fold change was -0.597. For “UniProt P31663 (peptide sequence: VLSSIADKLQAGER, peptide start residue: 207)”, the log2 fold change was -3.26. “UniProt P69829 (peptide sequence: EKMGSTGIGNGIAIPHGKLEEDTLR, peptide start residue: 58)” gave a log2 fold change of 0.37. In the case of “UniProt P46144 (peptide sequence: RVWATAQK, peptide start residue: 32)”, the log2 fold change is reported as -1.44. For “UniProt P23830 (peptide sequence: EALGVLHFK, peptide start residue: 132)”, the log2 fold change was -0.891. Work on “UniProt P27859 (peptide sequence: ELLPLIPAEK, peptide start residue: 188)” yielded a log2 fold change of -0.738. In the case of “UniProt P08200 (peptide sequence: AAIEYAIANDRDSVTLVHK, peptide start residue: 212)”, the log2 fold change is reported as -0.698.
